Screening results from PubChem BioAssay.
D1 antag = Antagonist of Human D 1 Dopamine Receptor: qHTS | D(1A) dopamine receptor (Homo sapiens), P21728 | HEK293 TREx D1 cells, calcium flux, dopamine EC80; hits give low values | activity change, negative = inhibition, % at 10 µM | actives 3.2% (n = 360,000) | AID 504652, 2011; in the data active means activity change below about -30%
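Kinetic fluorescence of a calcium dye serves as the read-out. D1-expressing Hek293 Trex cells, induced overnight at 30 C, are exposed to compound for 180 s before an EC80 dopamine addition, then read 180 s further.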
D1 ag = Allosteric Agonists of the Human D1 Dopamine Receptor: qHTS. D(1A) dopamine receptor (Homo sapiens), P21728. HEK293 T-REx D1 cells, calcium flux, agonist mode. activation, % at 2 µM. actives 1% (n = 360,000); in the data active means activation above about 30%
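Tetracycline-induced HEK293 TREx D1 cells, force-coupled to calcium signalling, were dye-loaded with a no-wash calcium kit. Compound was pin-added after a 10 s baseline. Fluorescence was read kinetically at 1 cycle/s for 180 s, with calcium rises flagged as agonism.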
DRD3 antagonist = qHTS of D3 Dopamine Receptor Antagonist: qHTS; D3R cells, DiscoveRx beta-arrestin luminescence, antagonist mode; hits give low values; actives 2.5% (n = 360,000); D(3) dopamine receptor (Homo sapiens), P35462; max response, negative = inhibition, %; AID 652054, 2013; in the data active means max response below about -50%; inconclusive means no clear call, values can overlap the other calls
Target sequence (P35462 whole entry, looked up): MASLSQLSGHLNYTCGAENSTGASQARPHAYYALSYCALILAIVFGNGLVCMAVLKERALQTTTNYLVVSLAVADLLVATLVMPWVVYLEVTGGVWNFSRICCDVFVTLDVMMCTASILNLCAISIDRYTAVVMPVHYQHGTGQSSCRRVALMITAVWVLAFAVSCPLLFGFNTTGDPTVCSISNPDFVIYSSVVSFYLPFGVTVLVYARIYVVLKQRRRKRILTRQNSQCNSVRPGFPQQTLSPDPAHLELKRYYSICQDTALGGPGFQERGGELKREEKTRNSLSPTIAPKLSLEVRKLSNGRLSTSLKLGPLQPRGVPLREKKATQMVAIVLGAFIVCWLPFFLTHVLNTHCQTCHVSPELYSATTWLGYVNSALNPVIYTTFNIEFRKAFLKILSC
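Cells plated overnight at 1500 cells/well, then exposed to library compounds with dopamine controls for 90 minutes at 37 degrees C. DiscoveRx reagent added for 30–60 minutes at room temperature; luminescence read, quantitative HTS format.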
D1 potentiator = Potentiators of Human D1 Dopamine Receptor: qHTS | HEK293 TREx D1 cells, calcium flux, dopamine EC20 potentiation | potentiation, % at 10 µM | actives 0.036% (n = 360,000) | AID 504651, 2011; in the data active means potentiation above about 30%
D3 ag = qHTS of D3 Dopamine Receptor Agonist: qHTS; D3R DiscoveRx beta-arrestin cells, luminescence, 90 min; actives 0.58% (n = 410,000); max activation, %; in the data active means max activation above about 30%
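Agonist mode: compounds and dopamine controls were applied to plated cells for 90 min at 37 degrees C after an overnight attachment at 1500 cells/well. Luminescent read-out followed 30 - 60 minutes at room temperature with DiscoveRx detection reagent.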
Large screens that a line does not name were inactive. Most compounds without a hit are left out; they make up all but 6% or so of the library.

Cn1nnnc1SCCNCc1ccccc1OCc1ccccc1	none
CCn1c(C)c(C)c2cc(C(=O)NCCc3ccco3)ccc21	none
Cc1sc2ncnc(NC3CCN(Cc4ccccc4)CC3)c2c1C	D1 antag -53, DRD3 antagonist -75
CC1CCN(CCCCOc2ccccc2Br)CC1	DRD3 antagonist -54
CCCCS(=O)(=O)c1nc(-c2ccc(Br)cc2)cc(-c2ccccc2)c1C#N	none (no result: DRD3 antagonist)
NS(=O)(=O)c1ccc(CCNC(=O)c2nc(SCc3ccccc3F)ncc2Cl)cc1	none (no result: DRD3 antagonist)
Cc1ccc(OCC(=O)Nc2ccc(C(=O)OCc3cc(=O)n4ccsc4n3)cc2)cc1C	none (no result: DRD3 antagonist)
Cn1c(=O)[nH]c(=O)c2c1nc(Br)n2Cc1ccccc1Cl	none
CN(C)CCn1c2c(c(SCC(=O)Nc3cccc(C(F)(F)F)c3)nc1=O)CCCC2	none
Oc1ccc(Cl)cc1CNCC1CCCCC1	DRD3 antagonist -76
COc1cccc(/C=C/c2nc(C#N)c(N3CCCCC3)o2)c1	none (no result: DRD3 antagonist)
O=C(Cn1nc(C(F)(F)F)c2c1CCCC2)NC1CCCC1	DRD3 antagonist -55.1 (no result: D1 antag, D1 ag, D1 potentiator)
CCc1ccccc1NC(=O)C(=O)NCCCN1CCOCC1	none (no result: DRD3 antagonist)
CC12CCC3C(CCC4CC(O)CCC43C)C1CC(O)C2 (configuration not stated)	D3 ag 30.7 (no result: D1 antag, D1 ag, D1 potentiator)
Cc1ccc(C)c(N2CCN(Cc3nnnn3C3CCCCC3)CC2)c1	none
Cc1nc(-c2cccnc2)sc1C(=O)Nc1ccc(C(F)(F)F)cc1	D1 antag -33.3
COc1ccc(C)cc1S(=O)(=O)NCCC1=CCCCC1	none
CCCCNc1cc(C)nc(NCc2ccccc2)n1	D1 antag -52, D1 ag 61, DRD3 antagonist -63
CC1CCN(C(=O)c2[nH]cnc2C(=O)N[C@@H](C)C(=O)OC(C)(C)C)CC1	DRD3 antagonist -52
O=C1/C(=C\c2ccco2)SC(=S)N1Cc1ccccc1	DRD3 antagonist inconclusive
S=C1NC[C@H](Cc2ccccc2)N1CC1CCN(CCCC2CCCC2)CC1	DRD3 antagonist -81 (no result: D1 antag, D1 ag, D1 potentiator)
COc1ccccc1N1CCN(CCCCNC(=O)c2ccc(-c3ccc(C(C)=O)cc3)cc2)CC1	none (no result: D1 antag, D1 ag, DRD3 antagonist, D1 potentiator)
Cc1ncc(CN2CCC(n3nccc3NC(=O)c3ccccc3)CC2)s1	none
CC(C)(C)c1ccc(CN2CCN(C(c3ccccc3)c3ccc(Cl)cc3)CC2)cc1 (configuration not stated)	none (no result: D1 antag, D1 ag, DRD3 antagonist, D1 potentiator)
COCOc1ccc(/C=C/C(=O)c2c(OCOC)cc(OCOC)c(CC=C(C)C)c2O)cc1OCOC	D3 ag 42 (no result: D1 antag, D1 ag, D1 potentiator)
CCC(C)NC(=O)c1ccc2c(c1)N=C(C)c1cc(C)ccc1S2 (configuration not stated)	none (no result: DRD3 antagonist)
Cc1ccc(C)c(N2CCN(CC3CCCCC3)CC2)c1	DRD3 antagonist -57
Fc1ccccc1OCCCCCN1CCCC1	none
O=C(C1COc2ccccc2O1)N1CCN(c2nc3c(F)cccc3s2)CC1 (configuration not stated)	none (no result: D1 antag, DRD3 antagonist)
O=[N+]([O-])c1ccc(O)c(/C=N\N=C2c3ccccc3-c3ccccc32)c1	DRD3 antagonist -78.2
Cc1cc(C(=O)NC2CCCc3c2cnn3-c2cccc(C)c2C)no1 (configuration not stated)	D1 antag -37.8
CC(=O)c1cccc(NC(=O)CCC(=O)c2ccc(F)cc2)c1	none
Cn1c(=O)c2cc(S(=O)(=O)NC(Cc3ccccc3)C(=O)NCC3CCCO3)ccc2n(C)c1=O (configuration not stated)	D1 antag -39
O=C(C1CCCCN1S(=O)(=O)c1ccccc1[N+](=O)[O-])N1CCCC1 (configuration not stated)	DRD3 antagonist -53
COc1ccc(C(CCNCc2ccc(OC(C)C)cc2)C(C)C)cc1 (configuration not stated)	D1 ag 31
NCC(c1ccccc1Cl)c1c[nH]c2ccccc12 (configuration not stated)	none
Cc1ccc(N2C(=O)c3cccc4c(N)ccc(c34)C2=O)c2cccnc12	D1 antag -68, D1 ag 334
O=S(=O)(NCC1CCCO1)c1cc(Cl)ccc1Cl (configuration not stated)	none
